Measurements as given in ChEMBL document CHEMBL4513216, “Probing the Open Global Health Chemical Diversity Library for Multistage-Active Starting Points for Next-Generation Antimalarials” (ACS Infect Dis, 2020).
Hit rate of the full screen: of about 69,000 compounds, about 8,600 (12%) showed an effect of 50% or more. The full list was thinned out, with strong results kept by preference.

Test system: Plasmodium berghei
Assay: Screen against P. berghei liver stage (PbLuc), transformed with Luciferase, at 10uM
Format: functional, HepG2
Details: tested at 10 uM

Compound	INHIBITION
O=C(Nc1ccc2c(ccn2CCN2CCOCC2)c1)c1ccccn1	-4.15%
O=C(CCn1ccnc1)N1CC[C@H](Oc2cccc(F)c2)[C@@H](O)CC1	7.3%
CCc1nc(CNc2ccc(F)cc2I)no1	-58.5%
CN(C)C(=O)N1C[C@H]2CN(Cc3cccc(F)c3)C(=O)[C@H]2C1	33%
CCOCC1CN(c2ccc(C)nn2)Cc2nn(CC)cc21 (centres undefined)	63.5%
CCn1cc(CN2CCCN(C(=O)CCSC)CC2)cn1	5.9%
O=c1[nH]c2cn(-c3cccc(F)c3)c(=O)n2[nH]1	48%
CC(C)c1nc(CN(C)Cc2ccc(O)c(C(=O)O)c2)cs1	-14.1%
CC(=O)N1[C@H](CN(C)C)C[C@@H]2CN(C(=O)c3cncc(C)c3)CC[C@@H]21	23.5%
CN1CCCC2(CCN(C(=O)Cn3ncc4ccccc4c3=O)C2)C1=O (centres undefined)	21.2%
CCc1nc(C)ncc1C(=O)N1CC(C)CN(C)c2ccccc21 (centres undefined)	57.8%
CCCNC(=O)NC(=O)CNC(C)(C)c1ccc2c(c1)OCCO2	-4.94%
CS(=O)(=O)N1CCCC12CCCN(C(=O)c1ccc[nH]1)C2 (centres undefined)	-24.8%
O=c1[nH]c(N2CC(O)C2)nc2c1cnn2-c1ccccc1	17.1%
CCn1cc2c(n1)CN(Cc1nccs1)CC2COCC1CC1 (centres undefined)	71.1%
Cc1cc2cc(C(=O)N3C[C@H](O)[C@]4(CCCO4)C3)ccc2o1	15.9%
C[C@@H]1CN(C2CCN(Cc3cnc(-c4cccs4)nc3)CC2)C[C@H](C)O1	63.7%
Cn1ncc2c(=O)[nH]c(CN(Cc3ccco3)C3CC3)nc21	47%
CNc1cncc(C2CCCN2Cc2ccnc(C)n2)n1 (centres undefined)	48.6%
CC(=O)N1CC[C@@H]2CN(C(=O)c3ccco3)CCO[C@@H]2C1	48.3%
O=C(Nc1cccnc1N1CCSCC1)c1ccc2c(c1)CCC2	38.6%
Cc1cnn(CC2CCCCN2C(=O)c2cnc3n[nH]c(C)c3c2)c1 (centres undefined)	-14%
O=C(NCc1nn(-c2ccccc2)c2c1CCC2)NC1CC1	30.2%
c1cncc(NCCNC2CSCCSC2)c1	57.5%
Cc1nc(C)c(CN2CCOC[C@H](Oc3ccccc3)C2)s1	71.4%
CCOCC1CN(C(=O)CS(C)(=O)=O)Cc2cnn(C)c21 (centres undefined)	19.5%

Compound	INHIBITION
CCC(Nc1nc(C(C)C)nc2c1cnn2C)c1ccc(O)cc1 (centres undefined)	15.5%
O[C@@H]1CN(CC2=Cc3cc(Cl)ccc3OC2)CC[C@H]1N1CCCCCC1	31.9%
Cc1ccc(CN(CCCN2CCOCC2)Cc2cnc(C)n2C)o1	-11.7%
CN(C(=O)Cc1ccc(NC(=O)NC2CCC2)cc1)c1ccccc1	55.3%
O=C(Cn1nc(-c2ccc(F)cc2)oc1=O)NCCc1ccccc1	27.6%
CCOc1ccc2cc(C(=O)NCCC(=O)N(C)C)[nH]c2c1	-5.22%
COc1ccc(C(C)NS(=O)(=O)c2ccc3c(c2)CCC(=O)N3)cc1F (centres undefined)	20.2%
Cc1cc(C)n(CC2CCCN2C(=O)Cc2c(C)nc(C)[nH]c2=O)n1 (centres undefined)	2.3%
Oc1cc(CN2CCCCC2c2cccnc2)nc2c(F)cccc12 (centres undefined)	54.4%
CCOC1COC2(CCN(Cc3ccco3)CC2)C1 (centres undefined)	-2.35%
c1ccc(CO[C@H]2CO[C@@]3(CCCN(Cc4cccnc4)C3)C2)nc1	-17.1%
CC(C)CC(=O)N1CCc2nc(N3CCOCC3)nc(NC(C)C)c2C1	52.9%
Cc1cc(=O)c2cc(F)ccc2n1CC(=O)O	71.3%
CC(=O)N1CCOCC(Cc2ccc3c(ccn3C(C)=O)c2)C1 (centres undefined)	12.59%
COCCN1C[C@H]2CCN(c3ncccn3)CC[C@H]2S1(=O)=O	82.9%
COCCn1cc(NC(=O)NCC2CCN(c3ccccc3)C2)cn1 (centres undefined)	22.8%
CC1=C(C(N)=O)C(c2cn(C)nc2C)N2C(=O)CSC2=N1 (centres undefined)	-20.5%
Cc1nc(CN2CCC3(CCN(Cc4nccn4C)CC3)C2=O)cs1	-11.2%
Cc1cnn(CC2CCCN2Cc2c(C)noc2C)c1 (centres undefined)	5.983%
Cc1ccc(CN(Cc2nc3c(cnn3C)c(=O)[nH]2)C2CC2)o1	15.5%
COCC(=O)N1CCC(c2cc3nc(C)cc(C(F)(F)F)n3n2)CC1	20.15%
Cc1cc(CC(=O)NC2CCCN(c3ccccc3Cl)C2=O)n[nH]1 (centres undefined)	8.44%
CNc1ccc(Cl)cc1C(=O)N1CCC(Cn2cc(CN)nn2)CC1	21.2%
CS(=O)(=O)c1ccc(Cl)c(NC(=O)NCCC2=CCCCC2)c1	0.818%
CCC(=O)NCC(=O)NCC1(O)CCC(C(C)(C)C)CC1 (centres undefined)	38.3%
Cc1ccc(OCC(=O)NC2(C#N)CCSCC2)cc1C	41.4%

Compound	INHIBITION
Cc1ccc(Oc2ccc(NC(=O)NCC3CCOC3)cn2)cc1C (centres undefined)	58.2%
CN1CCC(n2nc(CC3CC3)nc2-c2ccc(F)cc2Cl)CC1	34.9%
CC(Cn1cccn1)NCc1nc(-c2cccnc2)no1 (centres undefined)	86.8%
CN1CCC(N2CC[C@H](c3nc4ccc(C(F)(F)F)cc4[nH]3)C2)CC1	24.3%
Cc1cc(C(F)F)nn1C(C)C(=O)NCc1ncc[nH]1 (centres undefined)	-1.21%
CCc1ccc(C(=O)N2CCC(Nc3ccc(C)nn3)CC2)o1	33.8%
COc1cc(C)nc(N2CCN(Cc3nccn3C)CC2)n1	41.4%
Cc1cnc(N2Cc3cnn(Cc4ccc(F)cc4)c3C2)nc1N(C)C	77.6%
CN1CCN(C[C@@H]2OC[C@H]3CN(CCc4ccccc4)CC[C@H]32)CC1	-40%
CN(Cc1ccccc1F)C(C(N)=O)c1ccccc1 (centres undefined)	50.8%
CN(c1ncnc2c1cnn2C)C1CCCN(c2cccnn2)C1 (centres undefined)	-12.7%
CN(Cc1nnc2n1CCC2)S(=O)(=O)c1ccc(Br)cc1Cl	52.6%
Cc1nn(-c2ccccc2)c2nc(C(C)(C)CN3CCN(C)CC3)[nH]c12	8.08%
Cc1cnn(CCNCc2ccccc2OCc2ccncc2)c1	-15.5%
Cc1cc(C)nc(CN2CCOC(c3ccc(Cl)cc3)C2)n1 (centres undefined)	41.5%
CS(=O)(=O)N1CCC2(CC1)CC(CC(=O)NC1CC1)c1ccccc12 (centres undefined)	37%
Cc1cnc(N)c(C(=O)C2CCN(C(=O)c3cnc(C)nc3C)CC2)c1	-2.11%
O=C(CCn1cnc2ccccc21)N1CCN2CCCCC2C1 (centres undefined)	40.1%
CS(=O)(=O)NCC1CCCN(C(=O)Nc2cccc3ccccc23)C1 (centres undefined)	-31.3%
O=C(Cc1ccccn1)N1CCc2nc(-c3cnccn3)nc(O)c2C1	5.69%
CCn1ncc2c1CCCC2NCc1cccc2c1OCO2 (centres undefined)	33.8%
N#Cc1cccnc1NCc1cccnc1N1CCC(C(N)=O)CC1	-0.182%
CCOc1ncccc1NC(=O)C1CCS(=O)(=O)C1 (centres undefined)	11.9%
O=C(c1cncnc1)N1C[C@@H]2CC[C@H](Oc3cccc(F)c3)[C@@H]2C1	5.11%
Fc1cnc(N2CC3(CCN(Cc4ccsc4)C3)C2)nc1	52%
Fc1ccc(-c2nc(CNC3CCc4ncnn4C3)co2)cc1 (centres undefined)	23.7%

Compound	INHIBITION
Clc1nc2ccccn2c1CNCC1CN(C2CC2)CCO1 (centres undefined)	-34.4%
CCC[C@H]1CN(Cc2cc(C#N)n(C)c2C)C[C@@H]1NS(=O)(=O)CC	61.8%
CCc1nc(C)c(C(=O)NCCNC(=O)Cc2cccc(F)c2)s1	-27.9%
Cc1nn(C)c2nc(N3CCC(C(O)c4nccn4C)CC3)sc12 (centres undefined)	12.8%
CCn1cc2c(n1)C(COC)CN(Cc1ccoc1)C2 (centres undefined)	58.7%
Cc1cc(NCc2ccc(N3CCNC(=O)C3)cc2)nc(C)n1	61.8%
CC(C)(C)n1cc(NCc2cscn2)cn1	29.4%
NCC(c1ccccc1)N1CCc2sccc2C1 (centres undefined)	-41.8%
Cc1cnn(CC2CCCCN2C(=O)c2cc(Cl)c[nH]2)c1 (centres undefined)	40.3%
CC1CN(CC(=O)N2CCCC2)CCN1c1ccc2nncn2n1 (centres undefined)	7.67%
C[C@@H]1CN(c2nc(N)nc3c2CCC3)CC[C@@]1(O)C1CCC1	83.3%
O=C(c1cnccn1)N1CCc2onc(Cn3cccn3)c2C1	9.63%
COc1ccc(C[C@H]2CN(C(=O)C3CC3)CC[C@H]2OC)cc1	11.2%
O=S(=O)(NCC1CCN(c2cnccn2)CC1)C1CC1	27.5%
Cc1ncncc1C(=O)NCCN1CCC(C)CC1	-51.6%
Cn1cc(CCC(=O)NC(c2ccc(F)cc2)C(F)(F)F)cn1 (centres undefined)	-4.52%
O=C(O)[C@@H]1CN(C(=O)CSCC2CC2)C[C@H]1c1ccccn1	-87%
COc1ccc(CN2CCC3(CC2)NC(=O)CC3c2ccncc2)cc1 (centres undefined)	30.7%
COCCCNC(=O)Cc1nc(-c2ccncc2)n[nH]1	77.7%
CN(CC(=O)NCC(F)(F)F)C(=O)c1ccc(C(=O)OC(C)(C)C)cc1	63.7%
CCC1=N[C@@]2(CC[C@@H]3CN(Cc4ccccc4F)C[C@@H]32)C(=O)N1CC	13.5%
CC(C)COc1ccc(C2SCC(=O)Nc3c2c(=O)[nH]n3C(C)C)cc1 (centres undefined)	52.4%
COc1ccccc1OC1CN(C(=O)CN(C)Cc2ccncc2)C1	-2.04%
Cc1nn(C)c(N(C)C)c1CNCC(O)c1ccccc1F (centres undefined)	25.1%
CCc1noc(C(C)N2CCC(C)CC2)n1 (centres undefined)	2.97%
N#Cc1ccc(N2CCC3(CC2)COCCN3Cc2cccnc2)cc1	-6.46%
